# In the supplement of paper PMC3414501:
# Counter-ions that a name gives are not always drawn. Unmarked numbers belong to inactive results.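 The calls were made as follows: active = HIS4 sensitivity z-score above 5 vs DMSO controls; inactive = score 5 or below.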
# Test system: S. cerevisiae NKY1551 his4x/his4B, sporulating
# Test: HIS4 meiotic recombination assay sensitivity score (z-score vs DMSO controls); higher = stronger inhibition of sporulation/recombination, active = hit call of the paper
# Conditions: stock concentration (mM, diluted 1:100): 7.3
# Description: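 NIH Clinical Collection compounds were added 1:100 from stock (about 100 µM final) to S. cerevisiae. Growth: average doubling time (AvgG) over 24 h of BY4741 (wild-type) or AD1-9 (drug-efflux-pump deficient) in rich media. HIS4: the his4x/his4B heteroallelic recombination reporter strain (SK1) was sporulated 5 h with compound at 30°C, then colony density was read on -his plates after 48 h. Sensitivity score = (compound − mean of 8 DMSO controls)/SD of DMSO controls. Hit cutoffs are >2 for growth and >5 for sporulation.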
row,Compound,HIS4 meiotic recombination assay sensitivity score
1,CN1[C@@H]2CC(OC(=O)[C@H](CO)c3ccccc3)C[C@H]1[C@@H]1O[C@@H]12 (stereo partly drawn),-0.64

# Same assay, conditions: stock concentration (mM, diluted 1:100): 7.6
row,Compound,HIS4 meiotic recombination assay sensitivity score
1,CN1CC[C@]23CCCC[C@H]2[C@H]1Cc1ccc(O)cc13 [Levorphanol tartrate],-1.13

# Same assay, conditions: stock concentration (mM, diluted 1:100): 8.2
row,Compound,HIS4 meiotic recombination assay sensitivity score
1,COc1ccc2c(c1)[C@]13CCCC[C@@H]1[C@H](C2)N(C)CC3 [Dextromethorphan hydrobromide],5.52 (active)

# Same assay, conditions: stock concentration (mM, diluted 1:100): 8.6
row,Compound,HIS4 meiotic recombination assay sensitivity score
1,CCOC(=O)C1(c2ccccc2)CCN(CCC(C#N)(c2ccccc2)c2ccccc2)CC1 [Diphenoxylate],0.41

# Same assay, conditions: stock concentration (mM, diluted 1:100): 9
row,Compound,HIS4 meiotic recombination assay sensitivity score
1,Cc1ncc2n1-c1ccc(Cl)cc1C(c1ccccc1F)=NC2 [Midazolam hydrochloride],4.65

# Same assay, conditions: stock concentration (mM, diluted 1:100): 9.8
row,Compound,HIS4 meiotic recombination assay sensitivity score
1,CN1CC[C@]2(c3cccc(O)c3)Cc3nc4ccccc4cc3C[C@H]2C1,0.28

# Same assay, conditions: stock concentration (mM, diluted 1:100): 10
row,Compound,HIS4 meiotic recombination assay sensitivity score
1,C[C@]12Cc3c[nH]nc3C[C@@H]1CC[C@@H]1[C@@H]2CC[C@@]2(C)[C@H]1CC[C@]2(C)O [Stanozolol],-0.39
2,OC1CCCCC1N1CCC(c2ccccc2)CC1 (stereo not drawn) [Vesamicol hydrochloride],-0.31
3,CC(C)CC(N(C)C)C1(c2ccc(Cl)cc2)CCC1 (stereo not drawn) [Sibutramine hydrochloride],0.96
4,C[C@H]1CCC[C@H](O)CCCCCc2cc(O)cc(O)c2C(=O)O1 [Zeranol],-1.27
5,NC1=NC(=O)C(c2ccccc2)O1 (stereo not drawn) [Pemoline],-0.78
6,CN1C(=O)COc2c(C(=O)NC3CN4CCC3CC4)cc(Cl)cc21 (stereo not drawn) [Azasetron],1.08
7,C[C@]12CC[C@H]3[C@@H](CCC4=CC(=O)CC[C@@]43C)[C@@H]1CC[C@@H]2O [Testosterone],-0.83
8,C[C@]12CC[C@H](O)CC1=CC[C@@H]1[C@@H]2CC[C@]2(C)C(=O)CC[C@@H]12 [Dehydroepiandrosterone],3.07
9,C[N+]1(C)CCN(c2ccccc2)CC1 [Dimethylphenylpiperazinium Iodide],-0.3
10,CCN(CC)CCOC(=O)C(O)(c1ccccc1)c1ccccc1 [Benactyzine hydrochloride],-0.53
11,CC[C@@H]1C=CC=CC[C@H](C)[C@@H](O)[C@@H](C)C(=O)[C@H](C)[C@@H](O)[C@H](C)C(=O)[C@H](C)[C@@H](O)[C@H](C)C=CC(=O)O[C@H]2[C@@H](C)[C@@H](CC1)O[C@@]1(CC[C@@H](C)[C@@H](C[C@H](C)O)O1)[C@@H]2C [Oligomycin c],0.21
12,COc1cc(N)c(Cl)cc1C(=O)NC1CN2CCC1CC2 (stereo not drawn) [Zacopride],-2.43
13,CNC(=O)Oc1ccc2c(c1)[C@]1(C)CCN(C)[C@@H]1N2C [Physostigmine],-0.16
14,CN1C(=O)CN=C(c2ccccc2)c2cc(Cl)ccc21 [Diazepam],2.18
15,CCCCC/C=C\C/C=C\C/C=C\C/C=C\CCCC(=O)Nc1ccc(O)cc1,-0.8
16,C[C@]12CCC(=O)C=C1CC[C@@H]1[C@@H]2CC[C@@]2(C)[C@H]1CC[C@]2(C)O [Methyltestosterone],2.7
17,COc1cccc(C2(O)CCCCC2CN(C)C)c1 (stereo not drawn) [Tramadol],-2.65
18,CC[C@]1(O)CC[C@H]2[C@@H]3CCC4=CCCC[C@@H]4[C@H]3CC[C@@]21C [Ethylestrenol],1.02
19,COc1cc2c(cc1OC)[C@@]13CCN4CC5=CCO[C@H]6CC(=O)N2[C@H]1[C@H]6[C@H]5C[C@H]43 [Brucine],0.05
20,c1ccc2c3c([nH]c2c1)CNCC3 [Tryptoline],-3.38

# Same assay, conditions: stock concentration (mM, diluted 1:100): 10.1
row,Compound,HIS4 meiotic recombination assay sensitivity score
1,CC[C@@H](C(N)=O)N1CCCC1=O [Levetiracetam],-0.77
2,C[N+]1(CCC(C(N)=O)(c2ccccc2)c2ccccc2)CCCCC1 [Fenpiverinium bromide],-1.06
3,COc1ccc2[nH]cc(C3=CCNCC3)c2c1,3.92
4,C[C@]12C/C(=C/O)C(=O)C[C@@H]1CC[C@@H]1[C@@H]2CC[C@@]2(C)[C@H]1CC[C@]2(C)O [Oxymetholone],8.48 (active)
5,C[C@]12CCC(=O)C[C@@H]1CC[C@@H]1[C@@H]2CC[C@@]2(C)[C@H]1CC[C@]2(C)O [Mestanolone],-0.62

# Same assay, conditions: stock concentration (mM, diluted 1:100): 11.3
row,Compound,HIS4 meiotic recombination assay sensitivity score
1,CC(C)CC(N(C)C)C1(c2ccc(Cl)cc2)CCC1 (stereo not drawn) [Sibutramine],1.61

# Same assay, conditions: stock concentration (mM, diluted 1:100): 19.9
row,Compound,HIS4 meiotic recombination assay sensitivity score
1,Cc1ccc(-c2nc3ccc(C)cn3c2CC(=O)N(C)C)cc1 [Zolpidem tartrate],0.04
